Screening results as filed in PubChem BioAssay.
Most compounds without a hit are left out; they make up all but 4.1% or so of the library.
ssDAF12 agonist – S. stercoralis DAF-12 activation, primary screen; hit rate 1% among 370,000; AID 652126; HEK293 ssDAF-12/GRIP1 lit1-tk-luc reporter, luminescence; % of 3 µM dafachronic acid response; activation, % at 6.8 µM;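 active means activation above the mean over all tested compounds plus 3 SD, cut at about 0.9% in these data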;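 further: 0% = DMSO-only wells and 100% = 3 µM delta7-dafachronic acid wells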
hcDAF12 agonist – activators of H. contortus DAF-12 nuclear receptor; activation, % at 6.8 µM; AID 652067; HEK293 hcDAF-12 lit1-tk-luc reporter, luminescence; 0% DMSO, 100% Δ7-dafachronic acid; hit rate 1.4% among 370,000;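 active means activation above the mean of all tested compounds plus 3 SD, cut at about 5.5% in these data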;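 further: 100% = response to 3 µM Δ7-dafachronic acid high control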
DAX1 inh-1 – DAX1 (NR0B1) inhibition, primary screen; HEK293T StAR-luciferase reporter, SF-1/DAX-1 repression relief; inhibition, % at 6.8 µM; hit rate 1.1% among 370,000;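 active means inhibition above the mean over all tested compounds plus 3 SD, cut at about 3.6% in these data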;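 further: 0% = DAX-1 cells with DMSO and 100% = cells lacking DAX-1 with DMSO; higher inhibition means more luminescence from relief of DAX-1 repression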
DAX1 inh-2 – NR0B1 (DAX1) inhibition. P51843. HEK293 Gal4-DAX1 luciferase reporter, luminescence. inhibition, % at 6.75 µM. hit rate 0.99% among 340,000. AID 504766;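 active means inhibition above the mean over all tested compounds plus 3 SD, cut at about 4.2% in these data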;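 further: 0% = DAX1-transfected cells with DMSO and 100% = empty-vector control cells with DMSO; inhibition shows as a rise in luminescence from relieved DAX1 repression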
Target sequence (P51843 207-470 limits assumed): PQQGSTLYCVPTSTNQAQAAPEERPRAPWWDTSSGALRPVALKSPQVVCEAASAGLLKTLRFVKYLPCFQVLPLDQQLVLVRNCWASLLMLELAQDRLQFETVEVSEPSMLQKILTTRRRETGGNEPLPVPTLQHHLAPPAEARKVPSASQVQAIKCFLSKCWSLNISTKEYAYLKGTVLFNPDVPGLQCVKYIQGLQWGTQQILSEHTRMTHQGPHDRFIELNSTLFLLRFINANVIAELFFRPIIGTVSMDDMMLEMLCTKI
hgDAF-12 ag – activates the H. glycines DAF-12 receptor ligand-binding domain; activation, % at 6.8 µM; hit rate 1.8% among 370,000; HEK293 GAL4-hgDAF12 UAS-luciferase reporter, agonist luminescence; normalized to butyrate control;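 active means activation above a cutoff set at the mean of all screened compounds plus 3 SD, cut at about 10% in these data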;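 further: 0% = DMSO wells and 100% = sodium butyrate wells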
hgDAF12 ag – hgDAF-12 agonism, confirmation assay; activation, % at 6.8 µM; hit rate 80% among 3,300; shares compounds with hgDAF-12 ag; AID 743050; HEK293 GAL4-hgDAF12 luciferase reporter, agonist mode; percent of butyrate response;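 active means mean activation over triplicate wells above the hit cutoff derived from the earlier primary screen, cut at about 11% in these data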;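 further: 0% = DMSO low control and 100% = 2 mM sodium butyrate high control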
LXRb DAF12 ctr – counter-screen for DAF-12 agonists: agonists of human LXR-beta; activation, % at 6.8 µM; AID 743051; shares compounds with hgDAF-12 ag; HEK293 Gal4-LXR luciferase reporter, 24 h; 3,300 tested, under 10 active;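 active means mean activation of the triplicate above a set limit carried over from the primary screen, none filed active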
Active calls of the source: *; x = not tested or not shown.

SMILES	ssDAF12 agonist	hcDAF12 agonist	DAX1 inh-1	DAX1 inh-2	hgDAF-12 ag	hgDAF12 ag	LXRb DAF12 ctr
COc1ccc(NC(=O)c2cc3ccccc3[nH]2)cc1	0	2	2	6.1*	17*	13*	1
CN(C)CCCN(C(=O)COc1ccc(Cl)cc1)c1nc2c(F)cccc2s1	-1	-1	0	1	1	x	x
Cc1ccc(-c2nc(Nc3cccc(C)c3)sc2CC(=O)O)cc1	0	3	4	1	17*	5	0
COC(=O)C1=C(C)N(Cc2cccc(C(F)(F)F)c2)C(=NCC2CC2)NC1c1ccccc1C(F)(F)F (stereo not drawn)	-1	1	-1	x	-2	x	x
C#CCNC(=O)C[C@H]1C[C@@]2(C(=O)OC)C(=C[C@H](C(C)C)O[C@@H]2C2CC2)N(CCCCCCCC)C1=O	-1	-3	-2	x	14*	-1	0
Cc1ccc(C(=O)NCCc2c[nH]c3ccccc23)c(C)c1	0	5	1	2	15*	12*	0
O=C(O)c1ccc2c(c1)C(=O)N(c1cccc(-c3nc4ccccc4s3)c1)C2=O	-1	0	1	1	16*	3	0
CN(c1cccnc1)c1ccc(NC(=O)Cc2c[nH]c3ccccc23)cc1-c1ccc(F)c(F)c1	1	3	-1	x	-2	x	x
O=C(/C=C/c1cccc([N+](=O)[O-])c1)Nc1ccccn1	-2	2	1	2	0	x	x
O=[N+]([O-])c1ccc(NCc2ccccc2)nc1	0	5	0	1	6	x	x
CN(C)c1cccc(C(=O)NNC(=O)CN2C(=O)C3CC=CCC3C2=O)c1 (stereo not drawn)	-1	4	3	5.7*	14*	3	1
COc1ccc(-c2c(Cc3ccccc3)nc(NC(=O)c3ccccc3)n2C)cc1	-1	-1	0	x	0	x	x
COc1cc(C=O)ccc1OCc1cccc(Br)c1	-1	0	0	1	14*	10	0
COc1ccc(N2Cc3ccccc3C2)cc1Cl	0	0	-2	0	14*	6	0
O=C(N[C@H](C(=O)N1CCC[C@H]1C(=O)NCCc1ccccc1Cl)C1CCCCC1)c1ccc(Cl)c(Cl)c1	0	-1	1	x	-2	x	x
CCCC(=O)Nc1nc2ccc(NC(=O)c3ccc(Br)o3)cc2s1	-1	-2	-1	-2	-2	x	x
O=S1(=O)c2ccc(Br)cc2OC[C@@H](c2ccccc2)N1Cc1cn(Cc2ccccc2)nn1	-1	-1	-1	x	3	x	x
O=C(Cc1ccc(Br)cc1)Nc1ccc(Cl)cc1	-2	0	0	0	4	x	x
C[C@H]1[C@@H](NC(=O)C(c2ccccc2)c2ccccc2)CC[C@@]23CCCN2C(=O)CCC[C@@H]13	-1	-2	x	x	0	x	x
O=C(Nc1ccc(Cl)cc1)c1ccc2c(c1)OCO2	0	5.6*	3	3	13*	20*	1
CC(C)(C)c1ccc(NC(=O)c2ccsc2)cc1	1.0*	6.5*	3	x	17*	16*	1
COc1cc(/C=C/C(=O)c2c(O)cc(C)oc2=O)cc(OC)c1O	0	-1	0	1	-1	x	x
Cc1cc(C(=O)CN2C(=O)c3cccc(N)c3C2=O)c(C)n1Cc1cccs1	1.0*	6.0*	4.1*	2	15*	15*	1
CCOc1ccc2nc(NC(=O)C3CCCO3)sc2c1 (stereo not drawn)	0	4	3	2	18*	16*	1
CCn1c(O)c(C=Nc2ccccc2)sc1=S	0.9*	3	3	x	16*	18*	1
SMILES	ssDAF12 agonist	hcDAF12 agonist	DAX1 inh-1	DAX1 inh-2	hgDAF-12 ag	hgDAF12 ag	LXRb DAF12 ctr
O=C(O)CC1(c2ccccc2)C(=O)c2ccccc2C1=O	-1	-1	0	0	-1	x	x
COc1ccc(OCCCSc2ncccn2)cc1	0	3	0	1	14*	11*	0
CCCCS(=O)(=O)N1CCCc2nc(-c3ccc(Br)cc3)ccc21	-1	1	1	x	2	x	x
C=CCN1[C@H](Cc2ccccc2)COc2cc(N3CCSCC3)ccc2S1(=O)=O	-2	-2	-2	x	3	x	x
COc1ccccc1N1CCN(C2=Nc3cccc4cccc2c34)CC1	0	-1	4.0*	0	13*	8	0
COc1cccc(C(=O)Nc2cccc(C(C)=O)c2)c1	-1	0	2	2	7	x	x
COc1ccccc1OCc1cc(-c2ccccc2)no1	-1	5.7*	3.6*	2	14*	11*	1
O=c1[nH]c(/C=C/c2ccccc2Cl)nc2ccccc12	0	2	2	2	14*	21*	1
O=C(NC1CCCC1)c1cc(-c2cccs2)on1	0	6.1*	2	4.7*	47*	43*	1
COC(=O)C1=C(C)N(Cc2ccc(C(F)(F)F)cc2)C(=NCc2ccccc2C(F)(F)F)NC1c1ccc(F)cc1 (stereo not drawn)	-1	1	0	x	1	x	x
C=CCN1[C@H](C)COc2cc(N3CCCC3)ccc2S1(=O)=O	-2	0	-2	x	-3	x	x
c1ccc(Cc2cnc(N3CCN(Cc4cccc(-c5ccsc5)n4)CC3)nc2)cc1	-2	-2	-5	x	-5	x	x
N#Cc1c(NC(=O)c2cnccn2)sc2c1CCCC2	-1	4	-1	2	14*	13*	0
O=c1c(-c2ccc(O)cc2)coc2cc(O)cc(O)c12	0	3	3	4.2*	17*	10	0
CCOC(=O)[C@]12CCCC3=C1N(CCC3)C(=O)[C@@H](CC(=O)N1CCCCC1)C2	-1	1	0	x	-3	x	x
Nc1[nH]c(C(=O)c2ccccc2)c(-c2ccccc2Br)c1C(=O)c1cccs1	-1	0	1	x	3	x	x
COc1ccc2c(c1C(=O)/C=C/c1ccccc1)OC(C)(C)C=C2	-1	-3	x	x	1	x	x
Cc1cccc(Cn2cc(COC(=O)Nc3ccc(F)cc3)nn2)c1	-1	-2	1	x	-2	x	x
C[C@@H]1OC(C2CCCCC2)N(C)[C@H]2C[C@H]3c4cc(-c5ccc6c(c5)OCO6)ccc4CCN3C[C@@H]12 (stereo partly drawn)	0	1	0	x	3	x	x
O=C(NN=Cc1ccco1)c1cccnc1	-1	-1	0	x	-1	x	x
CC(C)(C)C(=O)c1cnc(Nc2ccccc2Cl)s1	0	4	2	4	13*	16*	1
Nc1ccc(-c2nc3cc([N+](=O)[O-])ccc3o2)cc1	1	5.7*	3	5.7*	24*	20*	1
O=C1NCCc2c1[nH]c1ccccc21	-1	-2	0	1	-1	x	x
CCCCCCCCN1C(=O)[C@@H](CC(=O)NCCCOC)C[C@@]2(C(=O)OC)C1=C[C@H](C(C)(C)C)O[C@@H]2C	-1	-1	-1	x	1	x	x
